The nature of assay [1]: NCI Yeast Anticancer Drug Screen. Data for the rad50 strain (AID 155).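 Further: 0% = growth of vehicle-only cultures of the same strain.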 Conditions: S. cerevisiae rad50 strain growth inhibition, stronger effect = higher value. The method, boiled down:
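Cells are treated with compound, grown, and their growth is then scored against vehicle-only cultures of the same repair-deficient yeast strain.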

A short description of assay [2]: NCI Yeast Anticancer Drug Screen. Data for the mec2-1 strain (AID 157). Conditions: S. cerevisiae mec2-1 strain, stronger effect = higher value. The method, boiled down: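 mec2-1 yeast strain, carrying an alteration in DNA damage repair or cell cycle control, was exposed to compounds; growth inhibition was measured relative to vehicle-treated controls.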
The nature of assay [3]: NCI Yeast Anticancer Drug Screen. Data for the sgs1 mgt1 strain (AID 161).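 Further: 0% = growth of cultures given vehicle only.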 As to conditions: S. cerevisiae sgs1 mgt1 strain, stronger effect = higher value. Summed up:
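Percent growth inhibition was derived by comparing compound-exposed mutant yeast with vehicle-exposed cultures. The strain carries alterations in DNA damage repair.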

Assay [4] is described as follows: NCI Yeast Anticancer Drug Screen. Data for the cln2 rad14 strain (AID 165).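 Further: 0% = growth equal to vehicle treated cultures.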 As to conditions: S. cerevisiae cln2 rad14 strain, stronger effect = higher value. Summed up:
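Yeast carrying cln2 and rad14 alterations (cell cycle control and DNA damage repair) were exposed to compounds. Growth inhibition was measured against vehicle-treated controls.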

The nature of assay [5]: NCI Yeast Anticancer Drug Screen. Data for the bub3 strain (AID 167). Conditions: S. cerevisiae bub3 mutant strain, stronger effect = higher value. Summed up: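 Part of a panel of yeast mutants defective in DNA damage repair or cell cycle regulation. Each strain is grown with compound, and inhibition is calculated relative to solvent-treated cultures.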
Assay [6] can be described thus: NCI Yeast Anticancer Drug Screen. Data for the mlh1 rad18 strain (AID 175). As to conditions: S. cerevisiae mlh1 rad18 strain growth inhibition, stronger effect = higher value. The method, boiled down: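 Growth inhibition of the yeast strain was measured after compound exposure and expressed relative to vehicle-treated controls. The strain carries defined defects in DNA damage repair.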

Where [7] appears, read: at 5.0 µM (retest, dose inferred, filed as 0.5).
[8] abbreviates: at 50.0 µM (retest, dose inferred, filed as 5.0).

The panel holds about 79,000 compounds, 15% with a hit somewhere; the sample as a whole holds those more often. Unmarked numbers belong to inactive results. Calls of active or inactive are those of the source. No stated cut-off is given here; in the data, active means growth inhibition above about 70%; inactive means the rest.

For `O=C(NCc1ccc(F)cc1)c1ccc(C(=O)NCc2ccc(F)cc2)cc1`, the growth inhibition in assay [1] (setting [7]) was 1%; in assay [1] (setting [8]), -4%; in assay [1] (at 50.0 µM), -6.6%; in assay [2] (setting [7]), -19%; in assay [2] (setting [8]) it was 21%; in assay [2] (at 50.0 µM) it was -4.05%. Besides, the growth inhibition is -13% in assay [3] (setting [7]); 2% in assay [3] (setting [8]); -13.1% in assay [3] (at 50.0 µM); 2% in assay [4] (setting [7]); 6% in assay [4] (setting [8]); 58.4% in assay [4] (at 50.0 µM). Besides, the growth inhibition was 1% in assay [5] (setting [7]); 7% in assay [5] (setting [8]); -6.9% in assay [5] (at 50.0 µM); -8% in assay [6] (setting [7]); -20% in assay [6] (setting [8]); -10.1% in assay [6] (at 50.0 µM).
In the case of `CC1C/C(=C\c2ccc(O)c(O)c2)C(=O)/C(=C/c2ccc(O)c(O)c2)C1` (stereo not given), the growth inhibition in assay [1] (setting [7]) is 22%; in assay [1] (setting [8]), 71% (active); in assay [1] (at 50.0 µM), 52.4%; in assay [2] (setting [7]), 20%; in assay [2] (setting [8]), 67%; in assay [2] (at 50.0 µM), 32.3%. For the same molecule, the growth inhibition in assay [3] (setting [7]) was 17%; in assay [3] (setting [8]), 66%; in assay [3] (at 50.0 µM), 47.5%; in assay [4] (setting [7]) it was 7%; in assay [4] (setting [8]), 65%; in assay [4] (at 50.0 µM), 41%. Moreover, the growth inhibition in assay [5] (setting [7]) is 16%; in assay [5] (setting [8]) it was 67%; in assay [5] (at 50.0 µM), 19.9%; in assay [6] (setting [7]), 27%; in assay [6] (setting [8]), 84% (active); in assay [6] (at 50.0 µM) it was 21.6%.
`O=C(/C=C/c1ccccc1Cl)c1ccc(F)cc1`: the growth inhibition is 7% in assay [1] (setting [7]); 22% in assay [1] (setting [8]); 54.2% in assay [1] (at 50.0 µM); -12% in assay [2] (setting [7]); 20% in assay [2] (setting [8]); 70.4% (active) in assay [2] (at 50.0 µM). For the same molecule, the growth inhibition in assay [3] (setting [7]) is -1%; in assay [3] (setting [8]) it was -4%; in assay [3] (at 50.0 µM), 53.8%; in assay [4] (setting [7]), 9%; in assay [4] (setting [8]), 17%; in assay [4] (at 50.0 µM), 34%. For the same molecule, the growth inhibition in assay [5] (setting [7]) was 33%; in assay [5] (setting [8]), 51%; in assay [5] (at 50.0 µM) it was 78.8% (active); in assay [6] (setting [7]), 8%; in assay [6] (setting [8]) it was 47%; in assay [6] (at 50.0 µM), 29.6%.
On to `C/C(=N\NC(=S)Nc1ccc(S(N)(=O)=O)cc1)c1ccccn1`, for which the growth inhibition in assay [1] (setting [7]) was 33%; in assay [1] (setting [8]), 64%; in assay [1] (at 50.0 µM) it was 63.5%; in assay [2] (setting [7]) it was 25%; in assay [2] (setting [8]) it was 65%; in assay [2] (at 50.0 µM) it was 42.8%. For the same molecule, the growth inhibition is 34% in assay [3] (setting [7]); 84% (active) in assay [3] (setting [8]); 28.9% in assay [3] (at 50.0 µM); 20% in assay [4] (setting [7]); 67% in assay [4] (setting [8]); 24.5% in assay [4] (at 50.0 µM). In addition, the growth inhibition in assay [5] (setting [7]) is 41%; in assay [5] (setting [8]), 84% (active); in assay [5] (at 50.0 µM), 37.6%; in assay [6] (setting [7]), 39%; in assay [6] (setting [8]) it was 70% (active); in assay [6] (at 50.0 µM), 64%.
`O=C1OC(c2ccccc2)(c2ccc(-c3ccc(O)cc3)cc2)c2ccccc21` (stereo not given): the growth inhibition was 6% in assay [1] (setting [7]); 95% (active) in assay [1] (setting [8]); 95.6% (active) in assay [1] (at 50.0 µM); 3% in assay [2] (setting [7]); 97% (active) in assay [2] (setting [8]); 97.6% (active) in assay [2] (at 50.0 µM). For the same molecule, the growth inhibition in assay [3] (setting [7]) is -1%; in assay [3] (setting [8]) it was 97% (active); in assay [3] (at 50.0 µM) it was 96.8% (active); in assay [4] (setting [7]), 6%; in assay [4] (setting [8]), 96% (active); in assay [4] (at 50.0 µM) it was 95.3% (active). Moreover, the growth inhibition in assay [5] (setting [7]) is 8%; in assay [5] (setting [8]), 96% (active); in assay [5] (at 50.0 µM), 95.8% (active); in assay [6] (setting [7]), 7%; in assay [6] (setting [8]) it was 96% (active); in assay [6] (at 50.0 µM), 96.7% (active).
As to `COc1ccc2c(c1)O[C@H]1c3ccc(O)cc3OC[C@@H]21`, the growth inhibition in assay [1] (setting [7]) was 1%; in assay [1] (setting [8]), 35%; in assay [1] (at 50.0 µM), 72.7% (active); in assay [2] (setting [7]) it was 8%; in assay [2] (setting [8]) it was 36%; in assay [2] (at 50.0 µM), 69.5%. For the same molecule, the growth inhibition was -2% in assay [3] (setting [7]); 41% in assay [3] (setting [8]); 68% in assay [3] (at 50.0 µM); 3% in assay [4] (setting [7]); 16% in assay [4] (setting [8]); 50.3% in assay [4] (at 50.0 µM). Besides, the growth inhibition in assay [5] (setting [7]) is 5%; in assay [5] (setting [8]) it was 41%; in assay [5] (at 50.0 µM), 74.2% (active); in assay [6] (setting [7]), 1%; in assay [6] (setting [8]), 53%; in assay [6] (at 50.0 µM), 84% (active).
As for `CC(C)(C)SC(=O)C1(C)OC1c1ccc([N+](=O)[O-])cc1` (stereo not given), the growth inhibition is -6% in assay [1] (setting [7]); 45% in assay [1] (setting [8]); 53% in assay [1] (at 50.0 µM); -4% in assay [2] (setting [7]); -3% in assay [2] (setting [8]); 67.8% in assay [2] (at 50.0 µM). Besides, the growth inhibition in assay [3] (setting [7]) was -5%; in assay [3] (setting [8]), 51%; in assay [3] (at 50.0 µM), 62.3%; in assay [4] (setting [7]), 5%; in assay [4] (setting [8]) it was -2%; in assay [4] (at 50.0 µM) it was -20.8%. Further, the growth inhibition in assay [5] (setting [7]) is 0%; in assay [5] (setting [8]) it was 13%; in assay [5] (at 50.0 µM), 29.8%; in assay [6] (setting [7]), -5%; in assay [6] (setting [8]), 49%; in assay [6] (at 50.0 µM) it was 79.8% (active).
As for `O=C(Nc1ccc(Cl)cc1)c1cccc([N+](=O)[O-])c1O`, the growth inhibition in assay [1] (setting [7]) was 9%; in assay [1] (setting [8]) it was 13%; in assay [1] (at 50.0 µM) it was 32.8%; in assay [2] (setting [7]), 5%; in assay [2] (setting [8]), 11%; in assay [2] (at 50.0 µM) it was -8.45%. In addition, the growth inhibition was 8% in assay [3] (setting [7]); 11% in assay [3] (setting [8]); 70.8% (active) in assay [3] (at 50.0 µM); -3% in assay [4] (setting [7]); 34% in assay [4] (setting [8]); -22% in assay [4] (at 50.0 µM). Moreover, the growth inhibition in assay [5] (setting [7]) was 6%; in assay [5] (setting [8]) it was 10%; in assay [5] (at 50.0 µM), -5%; in assay [6] (setting [7]) it was 7%; in assay [6] (setting [8]), 16%; in assay [6] (at 50.0 µM), 11.2%.
Turning to `N#CSCN1C(=O)C2CC=CCC2C1=O` (stereo not given), the growth inhibition was 14% in assay [1] (setting [7]); 93% (active) in assay [1] (setting [8]); 93% (active) in assay [1] (at 50.0 µM); 2% in assay [2] (setting [7]); 95% (active) in assay [2] (setting [8]); 97.1% (active) in assay [2] (at 50.0 µM). Moreover, the growth inhibition in assay [3] (setting [7]) is 8%; in assay [3] (setting [8]) it was 94% (active); in assay [3] (at 50.0 µM), 49.5%; in assay [4] (setting [7]) it was 9%; in assay [4] (setting [8]) it was 94% (active); in assay [4] (at 50.0 µM), 49.5%. Further, the growth inhibition is 6% in assay [5] (setting [7]); 95% (active) in assay [5] (setting [8]); 95.5% (active) in assay [5] (at 50.0 µM); 11% in assay [6] (setting [7]); 96% (active) in assay [6] (setting [8]); 50.4% in assay [6] (at 50.0 µM).
Regarding `Cc1ccc2[nH]c3c(c2c1)CCC/C3=N/N=C(N)N`, the growth inhibition in assay [1] (setting [7]) is 26%; in assay [1] (setting [8]), 93% (active); in assay [1] (at 50.0 µM), 63%; in assay [2] (setting [7]) it was 14%; in assay [2] (setting [8]) it was 100% (active); in assay [2] (at 50.0 µM) it was 83% (active). Besides, the growth inhibition in assay [3] (setting [7]) was 24%; in assay [3] (setting [8]), 99% (active); in assay [3] (at 50.0 µM), 90.8% (active); in assay [4] (setting [7]), 22%; in assay [4] (setting [8]) it was 99% (active); in assay [4] (at 50.0 µM) it was 91% (active). The growth inhibition in assay [5] (setting [7]) is 21%; in assay [5] (setting [8]) it was 99% (active); in assay [5] (at 50.0 µM), 89.2% (active); in assay [6] (setting [7]) it was 29%; in assay [6] (setting [8]) it was 97% (active); in assay [6] (at 50.0 µM), 90.8% (active).

Values taken from PubChem BioAssay (NCI).
